From PubChem BioAssay (NCATS)
Results filed as inconclusive are left out. Activity calls are given as the source filed them. Unless noted, calls come from the whole dose curve; as a rule, active = well fitted curve in the direction sought with a large enough effect; inconclusive = small, poorly fitted or top-dose-only effect, or another doubt; inactive = no such curve, though single readings can be large; an effect the other way counts as inactive or inconclusive.

Columns and labels:
[1] = biological target: Atrial natriuretic peptide receptor 1 (Homo sapiens) (UniProt P16066); assay: Natriuretic polypeptide receptor (hNpr1) antagonism - Pilot screen (AID 1347049; calls by dose curve;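 note: agonist-evoked cGMP luminescence read 20 min after hNppA addition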; note: potency is the fitted concentration of half-maximal effect)
Method in brief: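 HEK293 cells co-expressing hNpr1 and the GloSensor pGS-40F cGMP luciferase sensor were preloaded with 2% GloSensor reagent for 2 h. Compounds were added for 30 min at room temperature, then cells were stimulated with 0.1 nM hNppA for 20 min before luminescence readout.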

[2] = biological target: Atrial natriuretic peptide receptor 2 (Homo sapiens) (UniProt P20594); assay: Natriuretic polypeptide receptor (hNpr2) antagonism - Pilot subtype selectivity assay (AID 1347050; calls by dose curve; note: potency is the fitted concentration of half-maximal effect)
Method in brief: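 cGMP-sensor HEK293/hNpr2 cells; 2% GloSensor reagent 2 h RT; compounds 30 min; baseline luminescence read; 1 nM hNppC agonist 20 min RT; final luminescence read by CCD camera. Antagonism = reduced post-agonist signal.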

[3] = NS1 protein of Zika virus - qHTS assay to identify small molecule inhibitors in human HEK 293 cells (AID 1347053); note: series mostly up to about 46 µM; nearly all actives have a fitted effect of over 55% in size
Method in brief: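 HEK 293; 20 h pre-culture, 37 C/5% CO2; cpd 1 h pre-infection; ZIKV MR766, MOI = 0.5, 24 h, 37 C; TR-FRET NS1 readout (two anti-NS1 Abs); norm. to no-virus vs infected.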

[4] = biological target: T1, Tyrosine-protein phosphatase non-receptor type substrate 1 (Homo sapiens) + Leukocyte surface antigen CD47 (Homo sapiens) (UniProt P78324+Q08722); assay: CD47-SIRPalpha protein protein interaction - LANCE assay qHTS validation (AID 1347057; active = well fitted curve in the direction sought with a large enough effect in the signal ratio, with a control signal flat, not every such curve was filed as active; the % refers to the signal ratio; note: series mostly up to about 38 µM)
Method in brief: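 First, His-tagged CD47 and Eu-labelled anti-His antibody met the compound for 30 min; next, site-specifically biotinylated SIRPalpha was added for 30 min; finally streptavidin-APC was added before reading the TR-FRET ratio.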

[5] = biological target: T1, Tyrosine-protein phosphatase non-receptor type substrate 1 (Homo sapiens) + Leukocyte surface antigen CD47 (Homo sapiens); assay: CD47-SIRPalpha protein protein interaction - HTRF assay qHTS validation (AID 1347058; active = well fitted curve in the direction sought with a large enough effect in the signal ratio, not every such curve was filed as active; the % refers to the signal ratio; note: series mostly up to about 38 µM)
Method in brief: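 TR-FRET read (Ch1/Ch2 ratio) of soluble extracellular CD47 and Avi-biotinylated SIRPalpha domains in PBS pH 7.4 with 0.05% IGEPAL; 7-point compound titration. Sequential 30 min room-temperature steps; non-biotinylated SIRPalpha as control inhibitor.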

[6] = biological target: Parathyroid hormone/parathyroid hormone-related peptide receptor (Homo sapiens) (UniProt Q03431); assay: qHTS for PTHR1 Agonists: Optimization Screen against the NCGC LOPAC library (AID 1347079);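 note: GloSensor cAMP luminescence in HEK-293 GP2 cells expressing human PTHR1 with IBMX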
Method in brief: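 Agonist readout: GloSensor cAMP luminescence, read after 15 min at room temperature. HEK-293-derived GP2 line carries PTHR1; compounds tested as a titration for 1 hr at 37C in presence of IBMX. M-PTH (1-15) served as control.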

[7] = Natriuretic polypeptide receptor (hNpr1) antagonism - Pilot counterscreen GloSensor control cell line (AID 1347045; calls by dose curve; note: potency is the fitted concentration of half-maximal effect)
Method in brief: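 HEK293 cGMP GloSensor cells preloaded 2 h with 2% GloSensor reagent, then compound 30 min before baseline luminescence read. Stimulated with 50 uM sodium nitroprusside, 20 min at room temperature, then read again; counterscreen for Npr1 antagonism.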

[8] = biological target: T1, Tyrosine-protein phosphatase non-receptor type substrate 1 (Homo sapiens) + Leukocyte surface antigen CD47 (Homo sapiens); assay: CD47-SIRPalpha protein protein interaction - Alpha assay qHTS validation (AID 1347059);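 note: bead proximity luminescence from CD47 binding SIRPalpha after compound preincubation with SIRPalpha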
Method in brief: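 Soluble extracellular domains: Avi-tag biotinylated SIRPalpha (25 nM) preincubated 30 min RT with compound, then 6His-CD47 (12.5 nM) 30 min; Ni-NTA acceptor and streptavidin donor beads (10 ug/mL) 30 min, AlphaScreen read. PBS pH 7.4, 0.05% IGEPAL.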

[9] = qHTS of pediatric cancer cell lines to identify multiple opportunities for drug repurposing: Primary screen for TC32 cells (AID 1347089); note: nearly all actives have a fitted effect of over 60% in size
Method in brief: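 Measured quantity: luminescence from CellTiter-Glo, reflecting metabolically active TC32 cells following 48 h of compound. Curves came straight from multi-point titrations, with 8 or 11 points in primary and 11 in confirmatory screening.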

[10] = qHTS of pediatric cancer cell lines to identify multiple opportunities for drug repurposing: Primary screen for DAOY cells (AID 1347090); note: series mostly up to about 46 µM; nearly all actives have a fitted effect of over 55% in size
Method in brief: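 Eight- or eleven-point concentration series, 48 h treatment at 37 degrees C in growth media; readout CellTiter-Glo luminescence. Potency and efficacy were taken from the concentration-response curves.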

Measured: Potency

T1 sequence (P78324 whole entry, looked up): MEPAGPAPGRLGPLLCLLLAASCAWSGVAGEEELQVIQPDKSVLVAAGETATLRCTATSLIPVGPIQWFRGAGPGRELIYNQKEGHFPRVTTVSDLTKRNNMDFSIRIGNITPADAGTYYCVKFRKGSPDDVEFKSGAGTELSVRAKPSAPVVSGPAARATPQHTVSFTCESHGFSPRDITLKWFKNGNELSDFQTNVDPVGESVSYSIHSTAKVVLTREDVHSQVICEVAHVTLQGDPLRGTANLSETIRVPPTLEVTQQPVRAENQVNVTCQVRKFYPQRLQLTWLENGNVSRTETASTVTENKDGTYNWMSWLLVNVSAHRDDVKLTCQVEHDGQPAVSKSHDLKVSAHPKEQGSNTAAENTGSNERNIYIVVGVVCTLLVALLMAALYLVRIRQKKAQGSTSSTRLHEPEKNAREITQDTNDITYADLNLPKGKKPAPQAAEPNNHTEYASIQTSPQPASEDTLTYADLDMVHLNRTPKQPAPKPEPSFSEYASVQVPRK
T1 sequence (Q08722 whole entry, looked up): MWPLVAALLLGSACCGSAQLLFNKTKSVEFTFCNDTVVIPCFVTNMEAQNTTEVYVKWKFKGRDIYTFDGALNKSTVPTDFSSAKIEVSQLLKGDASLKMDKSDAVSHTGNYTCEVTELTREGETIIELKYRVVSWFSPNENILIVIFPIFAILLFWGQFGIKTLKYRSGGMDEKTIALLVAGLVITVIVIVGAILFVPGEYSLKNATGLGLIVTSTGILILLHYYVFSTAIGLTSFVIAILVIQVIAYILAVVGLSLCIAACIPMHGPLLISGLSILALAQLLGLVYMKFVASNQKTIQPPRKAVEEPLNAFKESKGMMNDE
Parathyroid hormone/parathyroid hormone-related peptide receptor (Homo sapiens), sequence (Q03431 whole entry, looked up): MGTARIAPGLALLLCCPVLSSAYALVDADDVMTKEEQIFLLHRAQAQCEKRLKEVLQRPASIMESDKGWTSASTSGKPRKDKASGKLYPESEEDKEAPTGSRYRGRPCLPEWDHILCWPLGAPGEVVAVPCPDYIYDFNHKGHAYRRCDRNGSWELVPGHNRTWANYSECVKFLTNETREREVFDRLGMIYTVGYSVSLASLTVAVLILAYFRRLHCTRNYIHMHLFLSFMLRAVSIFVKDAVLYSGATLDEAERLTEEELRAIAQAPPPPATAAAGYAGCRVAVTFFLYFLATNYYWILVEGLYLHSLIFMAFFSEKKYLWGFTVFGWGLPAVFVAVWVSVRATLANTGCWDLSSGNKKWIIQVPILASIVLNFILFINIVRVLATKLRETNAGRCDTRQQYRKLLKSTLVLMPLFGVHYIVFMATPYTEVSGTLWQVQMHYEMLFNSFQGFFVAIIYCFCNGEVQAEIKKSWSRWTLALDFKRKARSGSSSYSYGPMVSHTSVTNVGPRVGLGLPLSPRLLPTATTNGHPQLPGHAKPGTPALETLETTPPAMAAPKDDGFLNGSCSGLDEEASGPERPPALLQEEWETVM
Atrial natriuretic peptide receptor 2 (Homo sapiens), sequence (P20594 whole entry, looked up): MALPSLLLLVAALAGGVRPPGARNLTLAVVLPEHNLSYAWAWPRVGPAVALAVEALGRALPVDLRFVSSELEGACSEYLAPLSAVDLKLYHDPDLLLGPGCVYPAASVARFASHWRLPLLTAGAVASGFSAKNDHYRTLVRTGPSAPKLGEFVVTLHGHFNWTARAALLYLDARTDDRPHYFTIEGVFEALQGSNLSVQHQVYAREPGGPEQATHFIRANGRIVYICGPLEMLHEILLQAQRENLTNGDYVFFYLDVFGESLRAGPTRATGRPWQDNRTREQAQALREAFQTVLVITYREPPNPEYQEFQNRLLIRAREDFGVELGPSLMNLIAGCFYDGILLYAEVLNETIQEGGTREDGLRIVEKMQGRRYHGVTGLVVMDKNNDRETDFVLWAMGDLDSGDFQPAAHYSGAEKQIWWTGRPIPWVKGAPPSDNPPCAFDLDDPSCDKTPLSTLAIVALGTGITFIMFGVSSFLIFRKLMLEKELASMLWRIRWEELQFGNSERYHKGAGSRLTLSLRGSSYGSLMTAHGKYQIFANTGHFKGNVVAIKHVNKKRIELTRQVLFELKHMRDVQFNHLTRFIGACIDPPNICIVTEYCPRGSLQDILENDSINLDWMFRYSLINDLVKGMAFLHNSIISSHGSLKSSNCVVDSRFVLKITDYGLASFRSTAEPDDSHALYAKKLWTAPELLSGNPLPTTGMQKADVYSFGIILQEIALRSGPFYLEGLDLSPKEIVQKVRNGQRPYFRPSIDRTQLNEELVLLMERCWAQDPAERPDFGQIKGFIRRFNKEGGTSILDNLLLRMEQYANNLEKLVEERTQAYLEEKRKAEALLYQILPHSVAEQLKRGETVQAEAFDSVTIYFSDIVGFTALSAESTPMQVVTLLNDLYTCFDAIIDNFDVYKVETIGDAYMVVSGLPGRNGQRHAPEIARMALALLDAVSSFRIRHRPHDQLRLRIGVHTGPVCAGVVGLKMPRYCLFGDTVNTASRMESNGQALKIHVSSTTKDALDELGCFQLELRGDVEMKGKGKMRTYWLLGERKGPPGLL
Atrial natriuretic peptide receptor 1 (Homo sapiens), sequence (P16066 whole entry, looked up): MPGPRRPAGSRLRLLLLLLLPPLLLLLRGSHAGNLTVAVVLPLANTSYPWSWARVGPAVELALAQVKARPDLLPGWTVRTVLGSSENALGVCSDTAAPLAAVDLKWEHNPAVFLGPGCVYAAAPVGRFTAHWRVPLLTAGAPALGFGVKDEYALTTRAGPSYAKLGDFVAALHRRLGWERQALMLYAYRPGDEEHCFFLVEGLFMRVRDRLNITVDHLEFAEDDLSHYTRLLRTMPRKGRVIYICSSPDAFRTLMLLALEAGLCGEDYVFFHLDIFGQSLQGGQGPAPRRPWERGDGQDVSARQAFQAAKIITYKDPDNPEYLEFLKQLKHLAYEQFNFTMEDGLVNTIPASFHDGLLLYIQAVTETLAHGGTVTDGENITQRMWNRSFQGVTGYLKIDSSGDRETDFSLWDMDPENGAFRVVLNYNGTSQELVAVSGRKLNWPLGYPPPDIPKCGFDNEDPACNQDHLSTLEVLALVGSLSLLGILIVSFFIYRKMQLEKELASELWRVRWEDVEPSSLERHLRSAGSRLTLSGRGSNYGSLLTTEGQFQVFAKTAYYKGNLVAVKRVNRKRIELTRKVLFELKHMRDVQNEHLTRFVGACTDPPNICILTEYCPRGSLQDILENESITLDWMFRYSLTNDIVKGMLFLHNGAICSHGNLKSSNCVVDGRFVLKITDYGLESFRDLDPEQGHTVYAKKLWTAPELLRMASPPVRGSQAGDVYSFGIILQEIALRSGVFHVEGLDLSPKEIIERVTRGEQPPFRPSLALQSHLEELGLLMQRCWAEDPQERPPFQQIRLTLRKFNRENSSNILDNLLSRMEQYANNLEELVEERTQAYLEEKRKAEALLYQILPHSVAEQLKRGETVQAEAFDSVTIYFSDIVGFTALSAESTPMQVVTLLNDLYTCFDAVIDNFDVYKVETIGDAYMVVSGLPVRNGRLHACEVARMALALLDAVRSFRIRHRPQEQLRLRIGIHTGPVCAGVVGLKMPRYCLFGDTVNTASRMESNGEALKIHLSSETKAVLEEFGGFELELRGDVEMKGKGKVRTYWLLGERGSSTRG

COc1cc(SC)ccc1C(=O)N1CCC(Cc2ccccc2)CC1
inactive: [1] | [2] | [3] | [4] | [5] | [6]

NC(=S)NCCC[C@H](N)C(=O)O
inactive: [7] | [1] | [2] | [6]

O=C(O)c1cc(=O)c2ccccc2[nH]1
inactive: [1] | [3] | [4] | [5] | [8] | [6]

O=C1NC(=O)/C(=C/c2ccc(-c3ccc(F)cc3O)o2)S1
inactive: [1] | [2] | [4] | [5] | [8] | [6]

O=C(Nc1cccc(C(=O)Nc2ccc(S(=O)(=O)O)c3cc(S(=O)(=O)O)cc(S(=O)(=O)O)c23)c1)Nc1cccc(C(=O)Nc2ccc(S(=O)(=O)O)c3cc(S(=O)(=O)O)cc(S(=O)(=O)O)c23)c1
inactive: [7] | [1] | [2] | [3] | [4] | [6]

C[C@@H](NC(=O)/C(C#N)=C/c1ccc(O)c(O)c1)c1ccccc1
inactive: [1]

COc1ccc(-c2cc(=O)c3c(O)c(OC)c(OC)cc3o2)cc1O
inactive: [3] | [4]

O=C(O)c1cc([N+](=O)[O-])ccc1NCCCc1ccccc1
not listed: [5] | [9] | [10]
inactive: all other assays above

COc1cc2c(CCNC(C)=O)c[nH]c2cc1Cl
inactive: [1] | [3] | [4] | [5] | [8] | [6]

CCCCCCCCCCCCCCCCCC(=O)NCC(COP(=O)([O-])OCC[N+](C)(C)C)OCC (stereo unspecified)
inactive: [1] | [6]

COCCOc1cc2nc[nH]c(=O)c2cc1OCCOC
inactive: [3] | [4] | [5] | [8]

Fc1ccc2[nH]c(CN3CCN(c4ccccn4)CC3)cc2c1
inactive: [3] | [4] | [5]

Brc1cc2c(cc1[C@H]1Nc3ccccc3[C@H]3C=CC[C@H]31)OCO2
inactive: [3] | [4] | [5] | [8]

O=S(=O)(c1cccc2c(I)cccc12)N1CCCNCC1
inactive: [1] | [4] | [8]

O=C1C(SCCO)=C(SCCO)C(=O)c2ccccc21
inactive: [4] | [6]
active: [7] 2070 nM | [1] 5360 nM | [2] 2930 nM

COCCOc1cc2ncnc(Cl)c2cc1OCCOC
inactive: [3] | [4] | [5]

Cc1cc(NC2CCCCC2)nc(-n2nc(C)cc2C)n1
not listed: [7] | [9] | [10]
inactive: all other assays above

CN(C)c1nc(N)c(C(=O)N=C(N)N)nc1Cl
inactive: [1] | [2] | [3] | [4] | [8] | [6]

CC1OC1P(=O)(O)O (stereo unspecified)
not listed: [3] | [9] | [10]
inactive: all other assays above

CC[C@H]1OC(=O)[C@H](C)C(O[C@H]2C[C@@](C)(OC)[C@@H](O)[C@H](C)O2)[C@H](C)[C@@H](OC2O[C@H](C)C[C@H](N(C)C)[C@H]2O)[C@](C)(O)C[C@@H](C)CN(C)[C@H](C)[C@@H](O)[C@]1(C)O (stereo partly specified)
inactive: [3] | [4] | [5] | [8]

O=C(CCc1ccncc1)NNC(=O)N1Cc2ccccc2Oc2ccc(Cl)cc21
inactive: [3] | [4] | [5] | [8]

COc1cc(OC)cc(-c2cc3cnc(N)nc3nc2NC(=O)NC(C)(C)C)c1
inactive: [3] | [4] | [5] | [8]

O=C1NC(O)=NC1(c1ccccc1)c1ccccc1
inactive: [3] | [4] | [8]

O=C(c1cc(O)c(O)c([N+](=O)[O-])c1)c1ccccc1F
inactive: [3] | [4] | [8] | [6]

COc1ccc(C(=O)/C(Cc2cc(OC)c(OC)c(OC)c2)=C(\C(=O)O)c2ccc3c(c2)OCO3)cc1
inactive: [4]

N[C@H](CCCP(=O)(O)O)C(=O)O
inactive: [4] | [8]

CC1(C)S[C@@H]2[C@H](NC(=O)[C@H](N)c3ccccc3)C(=O)N2[C@H]1C(=O)O
inactive: [3] | [9] | [10]

c1ccc(CCNc2nc(-c3ccccc3)cs2)cc1
inactive: [9]

CC(C)(NS(=O)(=O)c1ccc(Oc2ccc(F)cc2)cc1)C(=O)NO
inactive: [3] | [4] | [5] | [8]

Nc1nc2ccc(Cl)cc2n2c(-c3ccccc3)nnc12
inactive: [3] | [4] | [5] | [8]

CN[C@H](CC(C)C)C(=O)N[C@H]1C(=O)N[C@@H](CC(N)=O)C(=O)N[C@H]2C(=O)N[C@H]3C(=O)N[C@H](C(=O)N[C@H](C(=O)O)c4cc(O)cc(O)c4-c4cc3ccc4O)[C@H](O)c3ccc(c(Cl)c3)Oc3cc2cc(c3O[C@@H]2O[C@H](CO)[C@@H](O)[C@H](O)[C@H]2O[C@H]2C[C@](C)(N)[C@H](O)[C@H](C)O2)Oc2ccc(cc2Cl)[C@H]1O
inactive: [4] | [5] | [8]

Nc1nc2ccc([N+](=O)[O-])cc2s1
inactive: [9] | [10]

CCN(CC)CCCCNc1ncc2cc(-c3c(Cl)cccc3Cl)c(NC(=O)NC(C)(C)C)nc2n1
inactive: [4] | [8]

CCNC(=O)[C@H]1O[C@@H](n2cnc3c(N)nc(NCCc4ccc(CCC(=O)O)cc4)nc32)[C@H](O)C1O (stereo partly specified)
inactive: [3] | [4] | [5] | [8]

Nc1nc2c(ncn2[C@@H]2O[C@H](CO)[C@@H](O)[C@@H]2O)c(=O)[nH]1
inactive: [3] | [4] | [5] | [8]

O=C1NCc2c1c1c3ccccc3[nH]c1c1[nH]c3ccccc3c21
inactive: [3] | [4] | [5] | [8]

CNCC[C@H](Oc1ccc(C(F)(F)F)cc1)c1ccccc1
inactive: [3] | [6]

CO[C@H]1O[C@@H]2O[C@]3(C)CC[C@@H]4[C@@H](C)CC[C@H]([C@H]1C)[C@]24OO3
inactive: [3] | [4] | [5] | [8]

COc1ccccc1CN[C@@H]1CCCN[C@@H]1c1ccccc1
inactive: [3] | [4] | [5] | [8]

CS(=O)(=O)c1ccc(-n2nc(C(F)(F)F)cc2-c2ccc(F)cc2)cc1
inactive: [4] | [5] | [8]

Cc1ccc2c(n1)Oc1ccc(C(C)C(=O)OCC(=O)N(C)C)cc1C2 (stereo unspecified)
inactive: [3] | [9] | [10]

CNC(=O)c1c(I)c(NC(=O)CCCCC(=O)Nc2c(I)c(C(=O)O)c(I)c(C(=O)NC)c2I)c(I)c(C(=O)O)c1I
inactive: [3] | [9] | [10]

Cc1cn([C@H]2CC(N=[N+]=[N-])[C@@H](CO)O2)c(=O)[nH]c1=O (stereo partly specified)
inactive: [3] | [4] | [8]

NS(=O)(=O)c1ccc(-n2nc(C(F)(F)F)cc2-c2ccc(Cl)cc2)cc1
inactive: [4] | [8]

CC(C)(C)c1nnc(NS(=O)(=O)c2ccc(N)cc2)s1
inactive: [9] | [10]

CC(C)c1cccc(C(C)C)c1N1C(=O)c2ccc(O)cc2C1=O
inactive: [3] | [4] | [5] | [8]

O=C(Nc1ccncc1)c1cc([N+](=O)[O-])ccc1Cl
inactive: [3] | [4] | [8]

Nc1ccn([C@H]2O[C@H](CO)[C@@H](O)C2(F)F)c(=O)n1
inactive: [4] | [5] | [8]

COc1ccc(/C=C/c2nc(NCCCN(C)C)c3ccccc3n2)cc1
inactive: [3] | [8]

O=C(NOCC1CC1)c1cc(Br)c(F)c(F)c1Nc1ccc(I)cc1Cl
inactive: [3] | [4] | [8]

CCCC(CCC)C(=O)OC1CC2CCC(C1)[N+]2(C)C (stereo unspecified)
inactive: [3] | [4] | [5] | [8]

CC[C@H]1OC(=O)[C@H](C)[C@@H](O[C@H]2C[C@@](C)(OC)[C@@H](O)[C@H](C)O2)[C@H](C)[C@@H](O[C@@H]2O[C@H](C)C[C@H](NC)[C@H]2O)[C@](C)(O)C[C@@H](C)CN(C)[C@H](C)[C@@H](O)[C@]1(C)O
inactive: [3] | [4] | [5] | [8]

Cn1c(=O)c(-c2c(Cl)cccc2Cl)cc2cnc(Nc3ccc(N4CCOCC4)cc3)nc21
inactive: [4] | [5]

COc1ccc(/C=C2\COc3ccc(C)cc3C2=O)cc1O
inactive: [4] | [8]

CC(C)OC(=O)c1cc(C(=O)OC(C)C)cc([N+](=O)[O-])c1
inactive: [3] | [9] | [10]

CCCCCCCCCCCCCCCCCCN(CCCCCCCCCCCCCCCCCC)CCCN(CCO)CCO
inactive: [3] | [4] | [5] | [8]

O=C(CCSCc1ccco1)NNC(=O)N1Cc2ccccc2Oc2ccc(Cl)cc21
inactive: [3] | [4] | [5] | [8]

O=c1cc(-c2ccccc2)oc2ccccc12
inactive: [3] | [10]

Nc1nc(OCC2CCCCC2)c2[nH]cnc2n1
inactive: [3] | [4] | [5] | [8]
